Assay results as given in the supplement of paper PMC10849652.
Targets with a hit are over-represented here; the source holds about 7,900 in all. About 0.6% of all pairs of compound and target were hits.

Legend:
Assay in all cases: log2 fold change, soluble protein after heating vs DMSO (PISA); higher = thermal stabilisation; K562 cells, 10 uM, 30 min; active = over 0.2 and 3.5 SD of the protein, either way, in both replicates (recomputed)
[1] = target: ZW10 (UniProt O43264)
In short: (§1)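 Values are thermal stability changes relative to control samples and are taken from duplicates. They are stated as log2 fold changes. Before quantification by TMTpro 16plex LC-MS/MS with equalised channel sums, K562 cells at 2×10^6 cells/mL were treated with 10 μM compound for 30 min, heated in aliquots for 3 min across 48°C-58°C, pooled, extracted in PBS with 0.5% NP-40 at 4°C, and centrifuged at 21,000xg for 90 min to give the soluble supernatant.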

[2] = target: ZWILCH (UniProt Q9H900)
Chain of ZWILCH (Q9H900 whole entry, looked up): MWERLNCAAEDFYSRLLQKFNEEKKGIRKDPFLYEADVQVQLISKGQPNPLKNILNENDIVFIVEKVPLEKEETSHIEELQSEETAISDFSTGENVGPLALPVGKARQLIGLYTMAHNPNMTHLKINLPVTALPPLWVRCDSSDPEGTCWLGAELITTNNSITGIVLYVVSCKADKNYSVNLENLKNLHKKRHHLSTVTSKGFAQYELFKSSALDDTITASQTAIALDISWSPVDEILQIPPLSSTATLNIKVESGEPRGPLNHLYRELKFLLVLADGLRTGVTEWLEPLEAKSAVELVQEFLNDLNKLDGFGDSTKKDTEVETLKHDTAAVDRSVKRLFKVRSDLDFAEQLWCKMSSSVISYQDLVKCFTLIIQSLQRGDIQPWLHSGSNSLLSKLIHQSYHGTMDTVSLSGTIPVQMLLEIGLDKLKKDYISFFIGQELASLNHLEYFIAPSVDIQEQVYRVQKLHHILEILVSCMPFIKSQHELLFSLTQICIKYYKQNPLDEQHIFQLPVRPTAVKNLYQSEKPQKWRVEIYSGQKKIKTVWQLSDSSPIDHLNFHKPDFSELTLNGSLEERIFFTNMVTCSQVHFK
In short: as §1

[3] = target: ZYG11B (UniProt Q9C0D3)
Chain of ZYG11B (Q9C0D3 whole entry, looked up): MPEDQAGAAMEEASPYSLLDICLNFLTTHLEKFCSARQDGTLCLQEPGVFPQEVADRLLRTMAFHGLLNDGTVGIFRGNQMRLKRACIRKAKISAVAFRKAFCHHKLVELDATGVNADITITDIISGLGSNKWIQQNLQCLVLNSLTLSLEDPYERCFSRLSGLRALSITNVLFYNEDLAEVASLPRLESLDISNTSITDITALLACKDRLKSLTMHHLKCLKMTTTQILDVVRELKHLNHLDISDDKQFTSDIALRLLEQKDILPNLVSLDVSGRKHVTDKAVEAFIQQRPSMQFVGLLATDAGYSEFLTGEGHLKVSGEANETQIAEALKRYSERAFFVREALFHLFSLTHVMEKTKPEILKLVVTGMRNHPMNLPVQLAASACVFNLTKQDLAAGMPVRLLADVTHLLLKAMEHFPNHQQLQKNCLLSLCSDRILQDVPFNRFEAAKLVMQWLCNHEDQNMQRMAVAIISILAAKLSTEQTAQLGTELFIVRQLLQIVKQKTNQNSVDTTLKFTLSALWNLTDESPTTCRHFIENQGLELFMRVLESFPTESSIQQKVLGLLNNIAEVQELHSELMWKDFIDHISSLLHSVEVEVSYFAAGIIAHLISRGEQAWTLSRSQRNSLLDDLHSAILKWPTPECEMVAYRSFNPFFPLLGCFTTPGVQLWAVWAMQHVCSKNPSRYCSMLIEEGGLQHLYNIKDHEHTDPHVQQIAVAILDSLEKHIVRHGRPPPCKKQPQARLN
In short: as §1

Measured: log2 fold change

Chain of ZW10 (O43264 whole entry, looked up): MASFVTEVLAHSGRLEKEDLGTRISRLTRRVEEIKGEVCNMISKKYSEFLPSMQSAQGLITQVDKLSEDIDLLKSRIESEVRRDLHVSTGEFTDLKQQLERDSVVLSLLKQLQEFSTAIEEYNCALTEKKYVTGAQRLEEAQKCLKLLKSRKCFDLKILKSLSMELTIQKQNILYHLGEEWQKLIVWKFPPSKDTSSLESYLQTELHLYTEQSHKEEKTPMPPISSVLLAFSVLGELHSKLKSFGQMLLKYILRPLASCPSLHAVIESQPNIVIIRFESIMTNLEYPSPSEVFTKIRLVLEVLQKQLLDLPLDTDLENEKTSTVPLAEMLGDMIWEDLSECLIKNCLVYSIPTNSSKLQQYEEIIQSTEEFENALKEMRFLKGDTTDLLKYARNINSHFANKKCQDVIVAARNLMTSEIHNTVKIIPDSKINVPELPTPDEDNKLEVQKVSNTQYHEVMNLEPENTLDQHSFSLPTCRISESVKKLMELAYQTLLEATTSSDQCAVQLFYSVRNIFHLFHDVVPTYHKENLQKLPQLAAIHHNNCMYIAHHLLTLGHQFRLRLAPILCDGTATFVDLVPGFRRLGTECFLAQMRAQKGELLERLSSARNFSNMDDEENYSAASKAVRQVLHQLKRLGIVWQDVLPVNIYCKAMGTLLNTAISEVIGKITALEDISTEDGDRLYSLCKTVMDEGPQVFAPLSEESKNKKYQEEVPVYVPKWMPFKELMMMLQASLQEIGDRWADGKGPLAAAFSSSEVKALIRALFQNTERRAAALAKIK

CN1CCc2c(c3ccccc3n2Cc2ccc(C(=O)NO)cc2)C1 [Tubastatin A]
inactive: [1] 0.031 | [2] -0.028 | [3] 0.04

COC(=O)N[C@@H](C)CNc1nccc(-c2cn(C(C)C)nc2-c2cc(Cl)cc(NS(C)(=O)=O)c2F)n1 [encorafenib]
inactive: [1] 0.094 | [2] 0.076 | [3] -0.055

FC(F)(F)c1ccc(/C=C/c2nc(COc3ccc(CCCCn4ccnn4)cc3)co2)cc1 [mubritinib]
inactive: [1] 0.028 | [2] 0.037 | [3] 0.01

Cn1cc(-c2ccc3c(c2)CCN3C(=O)Cc2cccc(C(F)(F)F)c2)c2c(N)ncnc21
inactive: [1] -0.076 | [2] -0.057 | [3] 0.063

NC(=O)c1ccc2nc(-c3ccc(Oc4ccc(Cl)cc4)cc3)[nH]c2c1
inactive: [1] -0.005 | [2] -0.028 | [3] 0

CS(=O)(=O)c1ccc(-c2cnc(N)c(C(=O)Nc3ccccc3)n2)cc1
inactive: [1] 0.027 | [2] -0.003 | [3] 0.01

Cc1ccc(NC(=O)c2cccc(C(C)(C)C#N)c2)cc1Nc1ccc2ncn(C)c(=O)c2c1
inactive: [1] 0.015 | [2] 0 | [3] -0.006

O=C(CCCCCCNC(=O)c1cnc(N(c2ccccc2)c2ccccc2Cl)nc1)NO [citarinostat]
inactive: [1] 0.033 | [2] 0.104 | [3] -0.043

Cc1cc(Nc2cc(CN3CCOCC3)c3nc(C)c(Cc4ccc(Cl)cc4F)n3n2)n[nH]1 [gandotinib]
inactive: [1] -0.108 | [2] -0.12 | [3] 0.093
